Measured values taken from PubChem BioAssay (NCI).
The panel holds about 83,000 compounds, 20% with a hit somewhere; the sample as a whole holds those more often.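 Testing used 96-well plates and a 48-hour single-concentration exposure. Example: -40 means 40% of the starting cells died.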 Activity calls are given as the source filed them. Rule for the calls: active = growth percent below 10; inactive = the rest.

Tests used:
Experiment in all cases: NCI-60 one-dose screen, 48 h (100 = growth as untreated, 0 = no growth, -100 = all killed)
Details in all cases: 10 µM unless noted
NCI-H23 lung = test system: NCI-H23 lung
NCI-H226 lung = test system: NCI-H226 lung
NCI-H322M lung = test system: NCI-H322M lung
HOP-62 NSCLC = test system: HOP-62 NSCLC
NCI-H460 lung = test system: NCI-H460 lung
HOP-92 NSCLC = test system: HOP-92 NSCLC
NCI-H522 lung = test system: NCI-H522 lung
A549/ATCC NSCLC = test system: A549/ATCC NSCLC
786-0 renal = test system: 786-0 renal
COLO 205 colon = test system: COLO 205 colon
DU-145 prostate = test system: DU-145 prostate
K-562 leukemia = test system: K-562 leukemia
MALME-3M melanoma = test system: MALME-3M melanoma
MDA-MB-231 breast = test system: MDA-MB-231 breast
RXF 393 renal = test system: RXF 393 renal
SF-268 CNS = test system: SF-268 CNS
SF-295 CNS = test system: SF-295 CNS
SF-539 CNS = test system: SF-539 CNS
UACC-257 melanoma = test system: UACC-257 melanoma
M14 melanoma = test system: M14 melanoma

Measured: growth

Cc1ccc(C(=O)CSc2nc3ccc(C)cc3c(=O)n2-c2ccc(F)cc2)cc1
inactive: NCI-H23 lung 56.8% | NCI-H226 lung 15% | NCI-H322M lung 60% | NCI-H460 lung 32.7% | NCI-H522 lung 63.8% | A549/ATCC NSCLC 57.6% | COLO 205 colon 84% | DU-145 prostate 80.9% | K-562 leukemia 92.7% | MALME-3M melanoma 79.6% | MDA-MB-231 breast 21.3% | RXF 393 renal 30.5% | SF-268 CNS 45.5% | SF-295 CNS 28% | SF-539 CNS 40.2% | UACC-257 melanoma 85.9% | M14 melanoma 79.7%
active: HOP-62 NSCLC 7.49% | HOP-92 NSCLC -0.0399% | 786-0 renal -3.55%

COc1cc2oc(-c3cccc(C(=O)Nc4cccc([N+](=O)[O-])c4)c3)cc(=O)c2c(OC)c1OC
inactive: NCI-H23 lung 41.1% | NCI-H322M lung 40.2% | NCI-H460 lung 32.3% | A549/ATCC NSCLC 23% | COLO 205 colon 91% | DU-145 prostate 29.5% | K-562 leukemia 69.2% | MALME-3M melanoma 11.4% | MDA-MB-231 breast 11.5% | UACC-257 melanoma 31.7% | M14 melanoma 58.2%
active: NCI-H226 lung -18.5% | HOP-62 NSCLC -13.4% | HOP-92 NSCLC 6.73% | NCI-H522 lung -46% | 786-0 renal -22.9% | RXF 393 renal -13.4% | SF-268 CNS -3.57% | SF-295 CNS -0.211% | SF-539 CNS 3.56%

Cc1cc(=O)oc2cc(OCCOc3ccc(/C=C/C(=O)Nc4ccccc4N)cc3)ccc12
inactive: NCI-H23 lung 46.5% | NCI-H226 lung 24.8% | NCI-H322M lung 63% | HOP-62 NSCLC 24.1% | NCI-H460 lung 19.5% | HOP-92 NSCLC 31% | A549/ATCC NSCLC 30.3% | 786-0 renal 23.4% | DU-145 prostate 35.9% | K-562 leukemia 21.1% | MALME-3M melanoma 48.6% | RXF 393 renal 31% | SF-268 CNS 27.9% | SF-295 CNS 30.6% | SF-539 CNS 18.9% | UACC-257 melanoma 30.3% | M14 melanoma 54.2%
active: NCI-H522 lung 3.88% | COLO 205 colon -24.8% | MDA-MB-231 breast -16.1%

Cn1cc(-c2nc(N)nnc2-c2c[nH]c3ccc(F)cc23)c2cccnc21
inactive: NCI-H23 lung 35.2% | NCI-H226 lung 38% | NCI-H322M lung 56.2% | HOP-62 NSCLC 20% | NCI-H460 lung 11.6% | HOP-92 NSCLC 46.5% | NCI-H522 lung 36.6% | A549/ATCC NSCLC 43.8% | 786-0 renal 52.5% | COLO 205 colon 53.5% | DU-145 prostate 49.9% | K-562 leukemia 30.2% | MALME-3M melanoma 64.5% | MDA-MB-231 breast 22% | RXF 393 renal 60.5% | SF-268 CNS 34% | SF-295 CNS 15.8% | SF-539 CNS 40.8% | UACC-257 melanoma 61.9% | M14 melanoma 26.3%

CN(C)CCOc1ccc(C(=O)C2[C@H](c3ccc(Cl)cc3)[C@@H](c3ccccc3)NC23C(=O)Nc2ccccc23)cc1 (stereo not given in full)
inactive: NCI-H23 lung 79.6% | NCI-H226 lung 72% | NCI-H322M lung 82.5% | HOP-62 NSCLC 84.2% | HOP-92 NSCLC 21.4% | NCI-H522 lung 89.6% | A549/ATCC NSCLC 48.1% | 786-0 renal 40.8% | DU-145 prostate 66.6% | MALME-3M melanoma 79.8% | MDA-MB-231 breast 49.5% | RXF 393 renal 50.4% | SF-268 CNS 78.1% | SF-295 CNS 65.7% | SF-539 CNS 82.8% | UACC-257 melanoma 95.8% | M14 melanoma 45.2%
active: NCI-H460 lung 9.91% | COLO 205 colon -63.2% | K-562 leukemia -51.5%

Cc1ccc([C@H]2C(C(=O)c3ccc(Cl)cc3)C3(N[C@@H]2c2ccccc2)C(=O)Nc2ccc(Br)cc23)cc1 (stereo not given in full)
inactive: NCI-H23 lung 61.4% | NCI-H226 lung 66.7% | NCI-H322M lung 69.1% | HOP-62 NSCLC 69.9% | NCI-H460 lung 55.6% | HOP-92 NSCLC 21.9% | NCI-H522 lung 46.5% | A549/ATCC NSCLC 38.4% | 786-0 renal 45.8% | COLO 205 colon 49.3% | DU-145 prostate 82.5% | K-562 leukemia 26.6% | MALME-3M melanoma 92.2% | MDA-MB-231 breast 49.7% | RXF 393 renal 33.6% | SF-268 CNS 100% | SF-295 CNS 52.4% | SF-539 CNS 79.7% | UACC-257 melanoma 71.6% | M14 melanoma 44.3%

CN1C(=O)/C(=C/c2ccc(C(=O)Nc3ncc(Cc4ccc(Cl)cc4Cl)s3)cc2)SC1=S
inactive: NCI-H23 lung 42.8% | NCI-H226 lung 51.8% | NCI-H322M lung 47.1% | HOP-62 NSCLC 59.3% | NCI-H460 lung 46.2% | HOP-92 NSCLC 64.4% | NCI-H522 lung 19.2% | A549/ATCC NSCLC 42.7% | 786-0 renal 53.3% | COLO 205 colon 27.6% | DU-145 prostate 30.7% | K-562 leukemia 24.3% | MALME-3M melanoma 23.1% | MDA-MB-231 breast 43.6% | RXF 393 renal 30.9% | SF-268 CNS 47% | SF-295 CNS 10.8% | SF-539 CNS 36.9% | UACC-257 melanoma 33.1% | M14 melanoma 11.6%
